# Bioassay records as filed in PubChem.
# In the library only some 2.4% were active in any assay of this set; here they are far more common.
# Cruzain inh Det: blocks cruzain activity in presence of Triton detergent. P25779. purified cruzain, Z-FR-AMC fluorescence, 0.01% Triton. Potency, µM, usual class: inhibitors. 200,000 compounds, 0.43% hits; further: nearly all actives have a fitted effect of over 40% in size
# Target sequence (P25779 123-467 limits assumed): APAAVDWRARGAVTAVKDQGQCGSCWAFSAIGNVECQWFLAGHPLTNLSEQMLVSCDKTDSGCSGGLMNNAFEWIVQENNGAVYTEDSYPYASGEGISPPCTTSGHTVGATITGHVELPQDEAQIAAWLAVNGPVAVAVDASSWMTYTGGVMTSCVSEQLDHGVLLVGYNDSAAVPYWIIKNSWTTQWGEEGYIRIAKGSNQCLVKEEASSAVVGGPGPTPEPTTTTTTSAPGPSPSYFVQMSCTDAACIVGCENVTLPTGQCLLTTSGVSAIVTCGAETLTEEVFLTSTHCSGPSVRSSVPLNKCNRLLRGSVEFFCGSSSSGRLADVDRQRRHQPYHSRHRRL
#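 Cysteine protease activity tested under reducing, mildly acidic conditions (100 mM sodium acetate pH 5.5, 5 mM DTT) plus 0.01% Triton X-100. Cruzain 1.5 nM; substrate Z-FR-AMC 2 uM; 15 min compound preincubation at room temperature.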
# Cruzain noTriton: cruzain (T. cruzi) inhibition without detergent | Potency, µM, most hits filed as inhibitors | P25779 | 200,000 compounds, 2.3% hits | purified cruzain, Z-FR-AMC fluorescence, no detergent; further: nearly all actives have a fitted effect of over 40% in size
#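 Purified cruzain at 1.5 nM, pre-incubated 15 min with compound at room temperature in 100 mM sodium acetate pH 5.5, 5 mM DTT, 0.00005% Triton X-100. Reaction started with 2 uM Z-FR-AMC; AMC fluorescence increase over 60 s gives rate.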
# Hits are given with their value; . = inactive; ? = inconclusive. The call rests on the fitted dose curve; in most records, active means well fitted curve in the direction sought with a large enough effect; inconclusive means small, poorly fitted or top-dose-only effect, or another doubt; inactive means no such curve, though single readings can be large; an effect the other way counts as inactive or inconclusive.
SMILES,Cruzain inh Det,Cruzain noTriton
CCC(=O)N1CCc2cc(Br)cc(S(=O)(=O)CCC(=O)NCc3ccc(F)cc3)c21,.,.
CCN(C(=O)CSc1nc2cc(C(=O)OC)ccc2c(=O)n1Cc1ccco1)c1cccc(C)c1,.,.
CCCCOC(=O)Cn1c(=O)c2c(nc3n2CCCCN3c2ccc(C)cc2)n(C)c1=O,25µM,.
COC(=O)c1ccc(C(C(=O)NC2CCCCC2)N(CCc2ccccc2)C(=O)Cc2cccs2)cc1 (stereo not given),.,13µM
C[C@@H]1[C@H]2CC[C@@H]3[C@@H]4CC=C5C[C@@H](N(C)C)CC[C@]5(C)[C@@H]4CC[C@@]32CN1C,.,.
COc1ccc(C(=O)Oc2cccc(/C=N/NC(N)=S)c2)cc1,?,16µM
NC(=O)CC[C@H](NC(=O)c1ccc(F)cc1)C(=O)OCC(=O)Nc1c(F)c(F)c(F)c(F)c1F,28µM,13µM
CC1=C(C(=O)Nc2ccccc2)C(c2ccccc2Cl)n2ncc(C(=O)Nc3cccc(C)c3)c2N1 (stereo not given),.,20µM
COc1ccc2[nH]c3c(c2c1)CCN=C3C,.,13µM
Cc1cccc(N2C(=O)NC(=O)/C(=C\c3cccn3-c3ccc(Cl)cc3)C2=O)c1,.,.
O=C1OCCN1C(=O)[C@H]1[C@H](c2ccccc2)C(c2ccccc2)=NN1c1ccc(Br)cc1,.,20µM
Cc1ccc(CNC(=O)c2sc3nc[nH]c(=O)c3c2C)cc1,.,.
Cc1cccc(NC(=O)c2nc[nH]c2C(=O)Nc2ccccc2[N+](=O)[O-])c1,.,10µM
Cc1c(Cl)ccc2sc(NC(=O)c3ccc(S(=O)(=O)N4CCCc5ccccc54)cc3)nc12,.,?
CCCCOC(=O)c1ccc(NC(=O)c2cc3c(=O)n4cccc(C)c4nc3s2)cc1,.,.
COc1ccc(CN2CCc3nc(SCC(=O)Nc4cc(C)cc(C)c4)[nH]c(=O)c3C2)cc1,.,.
COc1cc2nc(NC(=O)c3ccc(S(=O)(=O)N4CCc5ccccc54)cc3)sc2cc1OC,.,.
Cc1ccccc1-c1nn2c(=O)cc(CN3CCN(C(=O)c4ccc(C(C)(C)C)cc4)CC3)nc2s1,.,.
CCOc1ccc(C(=O)Nc2c(C(=O)Nc3ccccc3OC)oc3ccccc23)cc1OCC,.,.
O=C(Nc1ccc2c(c1)CCC2)c1cccc(S(=O)(=O)N2CCN(c3ccccc3)CC2)c1,.,25µM
c1cc2ccc3cccc4ccc(c1)c2c34,.,.
COc1ccc(NC(=O)C2=C(C)Nc3c(C(=O)Nc4ccc(C)cc4)cnn3C2c2cc(OC)ccc2OC)cc1 (stereo not given),.,.
O=C(CCCCn1c(=O)c2ccccc2n(Cc2cccc(F)c2)c1=O)NCCc1ccccc1,.,.
Cc1cc2oc(=O)cc(-c3ccccc3)c2c(C)c1-c1sccc1C=O,.,?
O=S(=O)(c1ccc(NC(=S)NCCC(c2ccccc2)c2ccccc2)cc1)N1CCOCC1,.,25µM
SMILES,Cruzain inh Det,Cruzain noTriton
Cc1ccccc1Nc1sc(C(=O)c2ccccc2)c(N)c1C(=O)NCc1ccc(Cl)cc1,.,5µM
COc1cc(C/C=C\c2ccccc2)c(OC)cc1O,.,.
Cc1cc(C)c2nc(NC(=O)c3cccc(S(=O)(=O)N4CCc5ccccc54)c3)sc2c1,.,3.98µM
CCc1ccc(OCC(=O)NCCN(C)C)c(Br)c1,.,.
COc1ccc(S(=O)(=O)n2nc(OC(=O)c3ccco3)cc2N)cc1,13µM,20µM
CCCc1cnc2c(c1SCC(=O)Nc1ccccc1F)c(=O)n(C)c(=O)n2C,.,.
COc1ccc(NCc2cc3cc4c(cc3n(CC(=O)Nc3ccc(C)cc3C)c2=O)OCO4)cc1,.,?
Cc1cc(N2CCC(C)CC2)nc2ccc(NC(=O)/C=C/c3cccc(Cl)c3)cc12,.,.
CN(C(=O)Cn1cc(S(=O)(=O)N2CCN(c3ccccc3F)CC2)c2ccccc2c1=O)c1ccc(Cl)cc1,.,.
COc1ccc(CNC(=O)c2c(Nc3ccc(OC)cc3OC)sc(C(=O)c3ccc(Cl)cc3)c2N)cc1,.,13µM
CC(=O)c1cccc(NC(=O)COc2ccccc2)c1,.,.
Oc1cc(O)c2c(c1)O[C@H](c1ccc(O)c(O)c1)[C@@H](O)C2,.,.
O=[N+]([O-])c1ccc2c(c1)C(N1CCOCC1)/C(=C/COc1ccc3ccccc3c1Br)O2 (stereo not given),.,25µM
O=C(Nc1nnc(SCC(=O)N2CCOCC2)s1)c1ccccc1Cl,.,.
C[C@@H]1C(c2ccccc2)=NN(c2ccccc2)[C@H]1C(=O)N1CCOC1=O,.,.
CCc1cccc(NC(=O)c2ccc(CN3C(=O)C(C)=C(c4ccc(OC)cc4)S3(=O)=O)cc2)c1,.,25µM
CC(C)CC(C(=O)Nn1cnnc1)N1C(=O)c2ccccc2C1=O (stereo not given),.,.
O=[N+]([O-])c1cc(S(=O)(=O)C(F)(F)F)ccc1Sc1nc2ccccc2s1,.,25µM
Cc1ccc(NC(=O)CSc2nc3c(c(=O)[nH]2)CCC3)cc1C,.,?
Cn1c(SCC(=O)Nc2ccccc2)nnc1-c1ccccc1,.,.
COc1ccc(Cn2c(O)c(C=Nc3ccc(O)cc3)c3ccccc3c2=O)cc1,.,25.1µM
CCOC(=O)c1c(NC(=O)/C=C/c2ccc(C(C)C)cc2)sc2c1CCC2,.,.
CC(=O)Nc1cc(C(=O)OCC(=O)c2ccccc2)ccc1C,.,.
Cc1cc(C)c2c(=O)cc(C(=O)Nc3ccc(S(=O)(=O)N(C)Cc4ccccc4)cc3)oc2c1,.,.
CSCCC(NC(=O)c1ccc([N+](=O)[O-])cc1Cl)C(=O)OCC(=O)C12CC3CC(CC(C3)C1)C2 (stereo not given),28.2µM,25.1µM
SMILES,Cruzain inh Det,Cruzain noTriton
CCOC(=O)CCc1nc2ccccc2[nH]1,.,.
O=C(Nc1ccc2c(c1)N(C1CCCC1)C(=O)c1ccccc1S2)c1ccccc1,.,?
O=c1c2ccccc2nnn1CSc1nc2ccccc2c(=O)n1Cc1ccco1,.,10µM
COc1ccc(/C=C/c2nc3cc(-c4ccccc4)ccc3o2)cc1O,.,.
Cc1ccc(-c2cc(NC(=O)COc3ccc(Cl)cc3C)on2)cc1,.,10µM
O=C(NC(=S)Nc1nc2c(s1)CCCC2)c1ccc(C(=O)c2ccccc2)cc1,.,25µM
Cc1noc(C)c1-c1cncnc1NCc1cccnc1,.,.
CC(SC1=NCCS1)C(=O)Nc1nnc(-c2ccc(Cl)cc2)s1 (stereo not given),.,.
COCCNc1nc(C)nc2c1nc(-c1ccccc1)n2CCCN1CCCCC1C (stereo not given),.,.
Cc1cc(Cl)ccc1NC(=O)CCS(=O)(=O)c1ccc2c(c1)CC(C)N2C(=O)C1CC1 (stereo not given),.,.
O=C1NC(=O)c2cc(Nc3ccc(F)cc3)c(Nc3ccc(F)cc3)cc21,.,.
COc1ccc(Cn2c(O)c(C=Nc3ccccc3)c3ccccc3c2=O)cc1,.,?
CC(=O)C1=C(C)NC(SCC(=O)c2ccc(Cl)cc2)=C(C#N)C1c1ccco1 (stereo not given),.,.
Cc1ccc(NC(=O)c2cc(C(=O)c3cc(Cl)ccc3O)cn(-c3ccc(C)cc3)c2=O)cc1,.,5µM
CCCc1[nH]nc2c1C(c1cc(OC)cc(OC)c1)C(C#N)=C(N)O2 (stereo not given),.,.
C/C(CC(=O)Nc1ccc(Cl)cc1Cl)=N\NC(N)=S,10µM,7.9µM
O=C(O)C[C@H](Cc1ccc2c(c1)OCO2)C(=O)O,.,.
COc1ccccc1-c1nnc(NC(=O)C(C)SC2=NCCS2)s1 (stereo not given),.,15.8µM
Cc1nc2cc(C(=O)OCC(=O)NC34CC5CC(CC(C5)C3)C4)ccc2n1-c1ccccc1,.,.
